# Bioassay records: PubChem, Johns Hopkins Ion Channel Center
# In the library only some 1.6% were active in any assay of this set; here they are far more common.
# KCNQ2 block: rat KCNQ2 potassium channel inhibitors, primary screen, cell-based, CHO-K1, FluxOR thallium flux, B-score; Potassium voltage-gated channel subfamily KQT member 2 (Rattus norvegicus), O88943; 20 min; stronger effect = lower value; B-score at 10 µM; actives 1.1% (n = 310,000); AID 2156, 2009;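 active means fluorescence ratio B-score at most minus 3 library SDs, with starting brightness B-score within 2 library SDs, cut at about -5.5 in these data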
# KCNQ2 enhance: potentiators of rat KCNQ2 potassium channel | Potassium voltage-gated channel subfamily KQT member 2 (Rattus norvegicus), O88943 | CHO-K1 KCNQ2, FluxOR thallium flux fluorescence; stronger effect = higher value | B-score at 10 µM | actives 0.54% (n = 310,000) | AID 2239, 2010;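 active means fluorescence ratio B-score at least 3 SD of library B-scores, with initial fluorescence B-score within 3 of them, cut at about 5.3 in these data; same plate scores as AID 2156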;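 further: B-score of peak minus minimum over baseline fluorescence ratio after K+ and Tl+ stimulus; positive B-score means potentiation of KCNQ2 with more thallium influx and brighter signal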
# Kir21 conf inh: mouse Kir2.1 channel blockers, retest, confirmation, cell-based, FluxOR thallium flux, duplicate | shares compounds with KCNQ2 enhance | Kir2.1-expressing cells, FluxOR thallium flux fluorescence; stronger effect = lower value | Tl flux remaining, % of negative control (stronger effect = lower value), % at 10 µM | actives 41% (n = 2,300);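 active means Primary-screen hit whose thallium flux fell at least 3 control SD below untreated wells in both duplicates, with normal baseline fluorescence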;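 further: 0% = blank wells without stimulus and 100% = stimulated no-compound controls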
# HEK293 ctr: alters thallium flux in parental HEK293 cells, Kir2.1 counter-screen | shares compounds with KCNQ2 enhance | FluxOR thallium flux fluorescence; 0% = unstimulated blank wells | FluxOR signal as % of negative control (100 = no effect), % at 10 µM | actives 19% (n = 2,300) | AID 2105;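 active means dye signal at least 3 control SD above or below untreated wells in both duplicates, raw fluorescence within 3, either direction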;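 further: percent is based on the flux ratio of peak minus minimum fluorescence over baseline F0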
# CHO-K1 ctr: nonspecific thallium flux increase in parental CHO-K1, confirmation, counter-screen for KCNQ2 potentiator project, cell-based, FluxOR thallium flux, duplicate | shares compounds with KCNQ2 enhance | parental CHO-K1 cells, FluxOR thallium flux fluorescence; zero = vehicle mean+3SD, 100% = vehicle-minus-blank window | activity increase over 3SD of controls, % at 10 µM | actives 43% (n = 1,200) | AID 2282, 2010;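 active means signal rise of at least 3 SD above the untreated control mean, in both duplicate wells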;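 further: counter screen of KCNQ2 potentiator hits so any rise reflects channel-independent effects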
# KCNQ1 sel pot: human KCNQ1 channel potentiation off-target, confirmation, selectivity assay for KCNQ2 potentiator project, cell-based, CHO, FluxOR thallium flux; shares compounds with KCNQ2 enhance; CHO KCNQ1 stable, FluxOR thallium flux fluorescence; beyond 3SD, as % of vehicle-control signal; activation over 3SD threshold, % at 10 µM; actives 28% (n = 1,200); AID 2283, 2010;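 active means fluorescence ratio rise of at least 3 SD of vehicle wells above their mean, in both replicate wells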;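 further: 0% = vehicle mean plus 3 SD and 100% = vehicle minus unstimulated blank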
# KCNQ2 pot confirm: rat KCNQ2 channel potentiators, confirmation, cell-based, CHO, FluxOR thallium flux, duplicate; potentiation, less the hit threshold, % at 10 µM; actives 68% (n = 1,200); shares compounds with KCNQ2 enhance; CHO-KCNQ2 cells, FluxOR thallium flux fluorescence;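 active means fluorescence ratio rising 3 SD or more over the vehicle control mean in both replicates, plus primary screen hit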;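 further: peak minus minimum thallium fluorescence divided by baseline after K/Tl stimulus; 0% = vehicle mean plus 3 SD and 100% = vehicle minus unstimulated blank difference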
# Kir21 spec: mouse Kir2.1 channel activation off-target, confirmation, selectivity assay for KCNQ2 potentiator project, cell-based, HEK293, FluxOR thallium flux; shares compounds with KCNQ2 enhance; activity over 3SD threshold, % at 10 µM; actives 2% (n = 1,200); AID 2345, 2010; HEK293 Kir2.1, FluxOR thallium flux fluorescence;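 active means fluorescence ratio rise of at least 3 SD above the vehicle-control mean, seen in both replicates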;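 further: 0% = vehicle mean plus 3 SD and 100% = vehicle minus no-stimulus blank window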
# KCNQ2 W236L pot: potentiators of retigabine-insensitive KCNQ2 W236L, mechanism study for KCNQ2 potentiator project, cell-based, rat KCNQ2 W236L, CHO, automated patch clamp. shares compounds with KCNQ2 enhance. automated patch clamp current. current increase over 3SD of negative controls (%), stronger effect = higher value, % at 25 µM. actives 10% (n = 940). AID 2558, 2010;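 active means current increase at least 3 SD of the untreated controls above them in both duplicate recordings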
# Target sequence (O88943 whole entry W236L, looked up): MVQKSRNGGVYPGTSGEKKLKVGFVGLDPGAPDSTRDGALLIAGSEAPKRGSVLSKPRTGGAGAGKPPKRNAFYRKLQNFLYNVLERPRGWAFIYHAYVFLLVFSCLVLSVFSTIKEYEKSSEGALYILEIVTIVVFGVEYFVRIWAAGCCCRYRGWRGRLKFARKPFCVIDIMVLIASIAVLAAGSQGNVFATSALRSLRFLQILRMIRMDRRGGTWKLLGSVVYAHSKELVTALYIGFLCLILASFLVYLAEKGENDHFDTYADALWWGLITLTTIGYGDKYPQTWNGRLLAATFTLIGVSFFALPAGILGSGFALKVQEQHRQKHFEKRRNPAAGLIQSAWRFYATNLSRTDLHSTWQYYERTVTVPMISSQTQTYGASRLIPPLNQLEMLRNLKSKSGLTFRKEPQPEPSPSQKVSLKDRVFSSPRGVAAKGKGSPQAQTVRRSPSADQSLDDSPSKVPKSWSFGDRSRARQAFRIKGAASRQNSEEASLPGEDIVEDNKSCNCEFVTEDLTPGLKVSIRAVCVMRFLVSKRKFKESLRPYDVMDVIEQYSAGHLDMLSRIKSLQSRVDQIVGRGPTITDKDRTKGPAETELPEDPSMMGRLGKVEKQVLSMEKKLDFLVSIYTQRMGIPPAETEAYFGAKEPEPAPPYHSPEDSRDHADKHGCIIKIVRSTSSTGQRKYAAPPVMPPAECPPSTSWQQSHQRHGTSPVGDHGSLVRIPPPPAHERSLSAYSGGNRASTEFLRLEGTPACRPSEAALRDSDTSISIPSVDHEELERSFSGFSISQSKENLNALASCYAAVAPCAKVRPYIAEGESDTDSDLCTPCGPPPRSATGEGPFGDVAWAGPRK
# Numbers without * were called inactive; i = inactive; . = no result shown.
SMILES,KCNQ2 block,KCNQ2 enhance,Kir21 conf inh,HEK293 ctr,others
C=CCNC(=S)NNC(=O)c1ccc([N+](=O)[O-])cc1,i,.,.,.,
N=c1n(Cc2ccccc2)c2ccccc2n1CC(O)COc1ccccc1 (configuration not stated),i,.,38%*,i,
COc1ccccc1NC(=S)NCCc1c[nH]c2ccccc12,i,0.21,72%*,i,
Oc1ccc(Br)cc1-c1n[nH]c(=S)n1Cc1ccccc1,i,11*,.,.,CHO-K1 ctr=-1;KCNQ1 sel pot=28*;KCNQ2 pot confirm=26*;Kir21 spec=-86
CC(CCc1ccc(O)cc1)NC1C2CC3CC(C2)CC1C3 (configuration not stated),i,0.58,.,.,
O=C(CSc1nc2ccccc2c(=O)n1NC(=O)Cc1ccccc1)NCc1ccccc1,i,0.8,.,.,
COc1ccc(N2CC(C(=O)Nc3ccc4c(c3)OCO4)CC2=O)cc1 (configuration not stated),i,2.1,.,.,
Cc1ccc(-c2csc(N=C(N)N)n2)c(C)c1,i,.,40%*,i,
CCn1nnnc1SCC(=O)Nc1ccc2c(c1)OCO2,i,.,.,.,
O=C(NCC(=O)N(c1cccc(F)c1)C(C(=O)NC1CCCC1)c1ccncc1)c1ccco1 (configuration not stated),i,.,.,.,
CCC(CC)NC(=O)c1oc2ccccc2c1COc1ccccc1,i,.,.,.,
O=C(c1ccco1)N1CCN(c2ncnc3c2cnn3-c2ccccc2)CC1,i,0.79,.,.,
COc1ccc(C(=O)/C=C/c2cn(CC(O)CN3CCN(C)CC3)c3ccccc23)cc1OC (configuration not stated),i,.,.,.,
Cc1cccc(-c2noc(CN(C(=O)/C=C/c3ccccc3Cl)C(C)C)n2)c1,i,.,.,.,
CCOc1cc(CNCC(C)C)cc(Cl)c1OCc1ccccc1,i,.,20%*,i,
CCOC(=O)c1c(-c2ccc(F)cc2)csc1NC(=O)CCN1C(=O)c2ccccc2C1=O,i,.,.,.,
O=C(CCS(=O)(=O)c1ccccc1)NC1CCCCC1,i,0.47,.,.,
COc1cccc(-c2nc(NCCN3CCOCC3)c3ccccc3n2)c1O,i,.,.,.,
CCOc1ccc(N=Nc2ccc(O)c3ncccc23)cc1,i,23*,i,i,CHO-K1 ctr=13*;KCNQ1 sel pot=12*;KCNQ2 pot confirm=-20;Kir21 spec=-21
CCN(CC)CCN(C(=O)c1ccc(Br)s1)c1nc2cc3c(cc2s1)OCCO3,i,2,.,.,
CC(C)(C)OC(=O)N1CCC[C@H]1c1nnc(SCc2ccc(Cl)cc2)o1,i,.,52%*,68%*,
C=CCNS(=O)(=O)c1cc(S(=O)(=O)NCC=C)c(OC)cc1OC,i,0.65,.,.,
Cc1occc1C(=O)Nc1ccc2ccccc2c1,i,13*,i,i,CHO-K1 ctr=105*;KCNQ1 sel pot=-17;KCNQ2 pot confirm=60*;Kir21 spec=-30;KCNQ2 W236L pot=i
CN(C(=O)COC(=O)c1ccc([N+](=O)[O-])cc1Cl)C1CCCCC1,i,.,.,.,
CNC(=O)c1sccc1SCc1c(Cl)cccc1Cl,i,.,46%*,i,
SMILES,KCNQ2 block,KCNQ2 enhance,Kir21 conf inh,HEK293 ctr,others
Cc1cc(C)n(CC(=O)N2CCCC(N3CCN(c4cccc(C(F)(F)F)c4)CC3)C2)n1 (configuration not stated),i,.,.,.,
Cc1ccc(S(=O)(=O)Nc2cc(=O)[nH]c(SCC(=O)Nc3ccccc3C(F)(F)F)n2)cc1,i,1,.,.,
COc1cc(OC)cc(C(=O)OCC(=O)N2CCCC2)c1,i,.,.,.,
CC1Cc2cc(/C=C3/SC(=S)NC3=O)ccc2O1 (configuration not stated),i,10*,i,145%*,CHO-K1 ctr=-13;KCNQ1 sel pot=-14;KCNQ2 pot confirm=7.8*;Kir21 spec=-31;KCNQ2 W236L pot=4.5%*
Cn1[nH]c(-c2ccccc2)c(/C=N/O)c1=O,i,.,.,.,
CC(=O)N(C1CC(C)C(C#N)(C#N)C1(C#N)C#N)N(C)C (configuration not stated),i,24*,i,63%*,
Cc1ccc(Oc2ccccc2NC(=O)CN2C(=O)NC3(CCCC3)C2=O)cc1,i,6.3*,i,i,CHO-K1 ctr=26*;KCNQ1 sel pot=22*;KCNQ2 pot confirm=13*;Kir21 spec=-36;KCNQ2 W236L pot=i
COc1ccc(C(=O)N2CCn3c2nc2ccccc23)cc1,i,.,.,.,
CCOc1ccccc1NC(=O)Nc1cccc(NC(C)=O)c1,i,.,.,.,
C=CCNC(=S)Nc1sc2c(c1C(=O)OCC)CC(C(C)C)OC2 (configuration not stated),i,8.8*,i,197%*,CHO-K1 ctr=22*;KCNQ1 sel pot=84*;KCNQ2 pot confirm=14*;Kir21 spec=-31;KCNQ2 W236L pot=i
Cc1noc(C)c1CSc1ncnc2sc(C)c(C)c12,i,1.1,.,.,
O=C(NC(=S)Nc1ccc(Cl)cc1)c1ccccc1,i,.,.,.,
COC(=O)Nc1ccc2c(c1)N(C(=O)CCN1CCOCC1)c1ccccc1S2,i,.,.,.,
C=CCNc1nc(C)c(C(C)=O)cc1C#N,i,0.72,.,.,
O=C(COC(=O)c1ccccc1C(=O)c1ccc(Cl)cc1)NCCc1ccccc1,i,.,.,.,
Cc1ccc(S(=O)(=O)Nc2c(Cl)c(Cl)c(O)c3ccccc23)cc1,i,6.4*,i,i,CHO-K1 ctr=-9;KCNQ1 sel pot=68*;KCNQ2 pot confirm=-11;Kir21 spec=-45;KCNQ2 W236L pot=i
CCCCCCCCCn1c2c(c(=N)c3c1CCC3)CCC2,-6.1*,-6.1,10%*,i,
Fc1ccccc1NC(=S)N1CCN(C/C=C/c2ccccc2)CC1,i,0.57,.,.,
CC1CC(NC(=O)CC#N)CC(C)(C)C1 (configuration not stated),i,.,.,.,
COc1ccc(C)cc1NC(=O)NNC(=O)C1CCC(C(C)(C)C)CC1 (configuration not stated),i,11*,i,i,CHO-K1 ctr=-8;KCNQ1 sel pot=-16;KCNQ2 pot confirm=31*;Kir21 spec=-24;KCNQ2 W236L pot=i
